# Compound activity: PubChem, Broad Institute
# LMP1 NFkB inh = EBV LMP1-driven NF-kappaB luciferase reporter inhibitors, primary screen, cell-based, luminescence, single point. LMP1-induced NF-kappaB luciferase reporter cells. hit rate 0.69% among 350,000. inhibition, % at 12.5 µM; in the data active means inhibition above about 41%;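 further: 0% = neutral control wells and 100% = reference inhibitor control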
# Shn3 3UTR inh = reduction of Shn3 3'UTR firefly luciferase signal, primary screen, Schnurri-3 inhibitor project, cell-based, Clone20 osteoblasts, set 2; Clone20 osteoblast Shn3 3'UTR firefly luciferase, 24 h; inhibition, % at 12.5 µM; hit rate 0.52% among 360,000; AID 588674, 2011;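 active means mean inhibition of at least 75% with every replicate also reaching 75%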;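 further: 0% = median of neutral control wells and 100% = pilot-screen positive control compound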
# PAX8 reporter = inhibitors of PAX8-driven TPO luciferase reporter, primary screen, RMG-I cells, single concentration | SteadyGlo, 24 h | inhibition, % at 12.6 µM | hit rate 1.2% among 360,000 | AID 652154, 2013;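 active means mean replicate inhibition at least 60% with every replicate also reaching 60%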;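 further: luciferase light reporting Pax8 driven TPO promoter activity; plate controls were median of neutral control wells for no effect and mitoxantrone controls for full effect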
# NSD2 inh = NSD2 histone methyltransferase inhibitors, primary screen, biochemical, AlphaScreen, single concentration, set 2; hit rate 0.54% among 310,000; inhibition, % at 12.5 µM; NSD2 peptide methylation, 120 min; in the data active means inhibition above about 50%
# N-glyco inh = increase of ERlucT glycosylation luciferase signal, primary screen, N-linked glycosylation inhibitor project, D54 ERlucT cells, luminescence, set 2. D54 ERlucT glycosylation luciferase reporter, 24 h; percent of 100 nM tunicamycin response. hit rate 0.23% among 360,000. reporter increase, % at 12.5 µM;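 active means mean luciferase reporter signal, scaled so untreated is 0 and the glycosylation-blocking control 100, at or above a set limit in every replicate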;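 further: luciferase carries N-glycosylation sites so blocking glycosylation raises the light; 0% = median of neutral control wells and 100% = median of 100 nM tunicamycin wells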
# Env fusion inh = inhibitors of HIV-1 Env-driven cell-cell fusion, primary screen, HeLa-JRFL effector, CEM21 target cells, luciferase; hit rate 1.1% among 360,000; AID 651610, 2012; inhibition, % at 12.3 µM;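 active means mean replicate inhibition score of at least 50 and every replicate individually at or above 50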;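 further: 0% = plate neutral controls and 100% = maraviroc near 300 nM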
# * hit, by the source's call; / = not tested or not shown; [ ] = dose if it differs, or a comment. Only some compounds are listed: those with a hit (about 2.8% of all), similar ones and a draw of the others.
SMILES,LMP1 NFkB inh,Shn3 3UTR inh,PAX8 reporter,NSD2 inh,N-glyco inh,Env fusion inh
CO[C@H]1CN(C)C(=O)c2cc(NC(=O)NC(C)C)ccc2OC[C@H](C)N(Cc2cncnc2)C[C@@H]1C,/,/,6,/,/,-10[16.7 µM]
Cc1cc(C)nc(SCc2ccc(C(=O)N/N=C/c3cccc(O)c3O)cc2)n1,52*,84,68*,0,-13,9
C[C@@H]1CCCCO[C@@H](CN(C)C(=O)Nc2ccc3c(c2)OCO3)[C@H](C)CN([C@@H](C)CO)C(=O)c2cc(NC(=O)c3ccccc3)ccc2O1,/,/,-14,/,/,50[16.7 µM]
Cc1ccc(NS(=O)(=O)c2cc(C(=O)NCCSC3CCCCC3)ccc2C)cc1,7,-15,/,-5,-6,55*
CCCCn1c(CN(C)Cc2ccccc2)nc2c1c(=O)n(C)c(=O)n2C,12,87*,/,-2,3,72*
Cc1noc(C)c1NC(=O)Nc1ccc2c(c1)CC(=O)N([C@H](C)CO)C[C@H](C)[C@@H](CN(C)CC1CC1)O2,/,/,-28,/,/,44[16.7 µM]
C[C@@H]1CCCCO[C@H](CN(C)Cc2ccc(Cl)c(Cl)c2)[C@@H](C)CN([C@H](C)CO)C(=O)c2cc(NC(=O)Nc3ccccc3)ccc2O1,/,/,9,/,/,5[16.7 µM]
Cc1cccc(C)c1NC(=O)CN(C)CC(=O)Nc1ccccc1Oc1ccccc1,63*,0,7,0,0,29
O=C(NC1=NCCS1)C1COc2ccccc2O1 (stereo not given),71*,80,/,/,-22,98*
C[C@@H]1CN([C@@H](C)CO)C(=O)Cc2cc(NC(=O)Nc3ccc(F)cc3)ccc2O[C@@H]1CN(C)Cc1ccc(Cl)c(Cl)c1,-16,27,81*,/,-5,14
O=C(Cn1c(=O)n(Cc2ccco2)c(=O)c2ccccc21)Nc1cccc(Cl)c1,6,22,9,/,-4,95*
C[C@H]1CN([C@@H](C)CO)S(=O)(=O)c2ccc(C#CC3CC3)cc2O[C@@H]1CN(C)Cc1ccncc1,/,/,/,/,/,12[16.7 µM]
O=C(Nc1nc(-c2ccccn2)cs1)c1cc(S(=O)(=O)N2CCOCC2)ccc1F,19,40,51,1,-6,/
COc1ccc(NC(=O)Nc2ccc3c(c2)CC(=O)N([C@H](C)CO)C[C@@H](C)[C@H](CN(C)Cc2ccc(-c4ccccc4)cc2)O3)cc1,/,/,-11,/,/,13[16.7 µM]
CN(C)CCNC(=O)c1cccc2nc3cccc(F)c3nc12,-1,91*,7,/,-5,0
Cc1ccc(COC(=O)c2cc(S(=O)(=O)N3CCCCC3)ccc2N2CCOCC2)cc1,-2,81,37,-1,-4,76*
C=CCOc1c(Br)cc(CNc2ccc(NC(=O)C(C)C)c(OC)c2)cc1OC,17,10,/,2,10,90*
COc1ccc2c3c([nH]c2c1)[C@@H](CO)N(C(=O)NC(C)C)CC31CCN(C(=O)c2cccnc2)CC1,/,/,/,/,/,-22[16.7 µM]
O=C(NCCO)c1cc2c([nH]c3ccccc32)c(-c2ccccc2)n1,-14,-5,28,0,6,34
O=C(CCc1ccccc1)NC(c1cccs1)c1cc(Cl)c2cccnc2c1O (stereo not given),54*,81,78*,2,-16,-163
COc1cc(OC)c2c(-c3cccc(-c4ccc(NC(C)=O)cc4)c3)cc(=O)oc2c1,2,-8,79*,/,8,-197
COCCCNc1nc(-c2ccncc2)nc2ccccc12,-31,-10,-7,-2,-3,-51
COc1ccc(-c2cc3c(nn2)-c2ccccc2C3=O)cc1,52*,46,7,-5,-21,22
C/C=C/c1ccc2c(c1)O[C@@H](CN(C)C(=O)CN1CCOCC1)[C@@H](C)CN([C@@H](C)CO)S2(=O)=O,/,/,/,/,/,12[16.7 µM]
N#C/C(=C/c1ccc(Sc2nc3ccccc3[nH]2)o1)c1ccccc1F,10,68,/,-1,2,73*
SMILES,LMP1 NFkB inh,Shn3 3UTR inh,PAX8 reporter,NSD2 inh,N-glyco inh,Env fusion inh
COc1ccc2c(c1)C1OCCC1C(c1ccco1)N2 (stereo not given),25,-43,/,5,-7,/
Cc1ccc(C)c(-c2cc(C(=O)Nc3cccnc3)c3ccccc3n2)c1,-6,-1,5,2,3,/
O=C(Nc1ccc(S(=O)(=O)NCc2ccccc2)cc1)c1ccc(Br)o1,6,30,/,1,-3,/
Cc1noc(C)c1NC(=O)Nc1ccc2c(c1)C(=O)N([C@@H](C)CO)C[C@@H](C)[C@H](CN(C)C(=O)Nc1ccccc1)O2,/,/,/,/,/,2[16.7 µM]
CCCc1cc(C(=O)Nc2cc(C)nn2-c2ccccc2)no1,-14,0,7,/,-1,60*
C[C@H](CO)N1C[C@H](C)[C@H](CN(C)Cc2ccc3c(c2)OCO3)OCCCC[C@H](C)Oc2ccc(NC(=O)Nc3ccc(C(F)(F)F)cc3)cc2C1=O,/,/,108*,/,/,61*[16.7 µM]
COc1cc2cc(CCO)oc(=O)c2cc1OC,3,-68,-8,/,4,65*
Cc1ccc(NC(C(=O)c2ccccc2)c2ccccc2)cc1 (stereo not given),26,-3,80*,2,0,1
COc1cc2ncnc(NCc3ccccc3C)c2cc1OC,18,3,/,1,-2,/
Cc1ccc(-c2ccc3c(c2)O[C@@H](CN(C)C(=O)C2CCCCC2)[C@H](C)CN([C@H](C)CO)S3(=O)=O)cc1,/,/,/,/,/,60*[16.7 µM]
O=C(C[C@@H]1CC[C@H](NC(=O)Cc2cccnc2)[C@H](CO)O1)NCc1ccc2c(c1)OCO2,/,/,1,/,/,3[16.7 µM]
Cc1nn(Cc2ccccc2)c(C)c1NC(=O)CSc1nc(-c2ccccc2)nc2c1cnn2-c1ccccc1,7,20,/,1,0,/
COc1ccc(NC(=O)Nc2cccc3c2O[C@@H](CN(C)S(=O)(=O)c2cccs2)[C@@H](C)CN([C@H](C)CO)C3=O)cc1,/,/,/,/,/,18[16.7 µM]
C[C@H](CO)N1C[C@H](C)[C@@H](CN(C)Cc2ccc(C(F)(F)F)cc2)Oc2ccc(NC(=O)Cc3ccccc3)cc2CC1=O,/,/,52,/,/,8[16.7 µM]
CCC(=O)N1[C@H](CO)[C@H]2c3ccccc3N(C(=O)Nc3cccc(Cl)c3)C[C@H]21,/,/,-1,/,/,/
CCCC(c1nnnn1Cc1ccc(OC)cc1)N1CCN(c2ccccc2)CC1 (stereo not given),3,89*,/,1,4,/
